The text below walks through data of article PMC9911399, “Two distinct binding modes provide the RNA-binding protein RbFox with extraordinary sequence specificity”.

Where a chain is given by its changes, count along the chain named. Over roughly 16,000 sequences, “ka relative to ugcaugu” has its median near 0.096; the highest 2% begin near 0.35. The sample as a whole holds a higher share of the highest values than the screen did.

Sequences and labels used below:
B1: AAGACCU (DNA:RNA)
RNA: GGGAGACCGGAAUUCAGAUUGUCCAAGACCUUUAAAUCCCGUCGUAGCCACCA
DNA 1: CAATCTGAATTCCGGTCTCCC
DNA 2: TGGTGGCTACGACGGGATT
B2: GACUUGG (DNA:RNA)
RNA: B1 RNA with A25G, G27C, A28U, C29U, C30G, U31G
DNA 1: CAATCTGAATTCCGGTCTCCC
DNA 2: TGGTGGCTACGACGGGATT
B3: CCCAUAU (DNA:RNA)
RNA: B1 RNA with A25C, A26C, G27C, C29U, C30A
DNA 1: CAATCTGAATTCCGGTCTCCC
DNA 2: TGGTGGCTACGACGGGATT
B4: UUCGAGC (DNA:RNA)
RNA: GGGAGACCGGAAUUCAGAUUGUCCUUCGAGCUUAAAUCCCGUCGUAGCCACCA
DNA 1: CAATCTGAATTCCGGTCTCCC
DNA 2: TGGTGGCTACGACGGGATT
B5: GAAGACC (DNA:RNA)
RNA: B4 RNA with U25G, U26A, C27A, G30C
DNA 1: CAATCTGAATTCCGGTCTCCC
DNA 2: TGGTGGCTACGACGGGATT
B6: CAAUUUU (DNA:RNA)
RNA: B1 RNA with A25C, G27A, A28U, C29U, C30U
DNA 1: CAATCTGAATTCCGGTCTCCC
DNA 2: TGGTGGCTACGACGGGATT
B7: CUCUUGA (DNA:RNA)
RNA: B4 RNA with U25C, G28U, A29U, C31A
DNA 1: CAATCTGAATTCCGGTCTCCC
DNA 2: TGGTGGCTACGACGGGATT
B8: UUUGGCC (DNA:RNA)
RNA: B4 RNA with C27U, A29G, G30C
DNA 1: CAATCTGAATTCCGGTCTCCC
DNA 2: TGGTGGCTACGACGGGATT
B9: GACUCAA (DNA:RNA)
RNA: B1 RNA with A25G, G27C, A28U, C30A, U31A
DNA 1: CAATCTGAATTCCGGTCTCCC
DNA 2: TGGTGGCTACGACGGGATT
B10: UGUCGUG (DNA:RNA)
RNA: B4 RNA with U26G, C27U, G28C, A29G, G30U, C31G
DNA 1: CAATCTGAATTCCGGTCTCCC
DNA 2: TGGTGGCTACGACGGGATT
B11: UGUGUCU (DNA:RNA)
RNA: B1 RNA with A25U, A26G, G27U, A28G, C29U
DNA 1: CAATCTGAATTCCGGTCTCCC
DNA 2: TGGTGGCTACGACGGGATT
B12: UGUGUUG (DNA:RNA)
RNA: B4 RNA with U26G, C27U, A29U, G30U, C31G
DNA 1: CAATCTGAATTCCGGTCTCCC
DNA 2: TGGTGGCTACGACGGGATT
B13: CUGUGUC (DNA:RNA)
RNA: B4 RNA with U25C, C27G, G28U, A29G, G30U
DNA 1: CAATCTGAATTCCGGTCTCCC
DNA 2: TGGTGGCTACGACGGGATT
B14: UGUGUCG (DNA:RNA)
RNA: B4 RNA with U26G, C27U, A29U, G30C, C31G
DNA 1: CAATCTGAATTCCGGTCTCCC
DNA 2: TGGTGGCTACGACGGGATT
B15: UGUAGUG (DNA:RNA)
RNA: B1 RNA with A25U, A26G, G27U, C29G, C30U, U31G
DNA 1: CAATCTGAATTCCGGTCTCCC
DNA 2: TGGTGGCTACGACGGGATT
B16: UGUGUAG (DNA:RNA)
RNA: B4 RNA with U26G, C27U, A29U, G30A, C31G
DNA 1: CAATCTGAATTCCGGTCTCCC
DNA 2: TGGTGGCTACGACGGGATT
B17: UGUUGUG (DNA:RNA)
RNA: B4 RNA with U26G, C27U, G28U, A29G, G30U, C31G
DNA 1: CAATCTGAATTCCGGTCTCCC
DNA 2: TGGTGGCTACGACGGGATT
B18: CCCUGUC (DNA:RNA)
RNA: B4 RNA with U25C, U26C, G28U, A29G, G30U
DNA 1: CAATCTGAATTCCGGTCTCCC
DNA 2: TGGTGGCTACGACGGGATT
B19: GCACGUU (DNA:RNA)
RNA: B1 RNA with A25G, A26C, G27A, A28C, C29G, C30U
DNA 1: CAATCTGAATTCCGGTCTCCC
DNA 2: TGGTGGCTACGACGGGATT
B20: GUUAAGG (DNA:RNA)
RNA: B4 RNA with U25G, C27U, G28A, C31G
DNA 1: CAATCTGAATTCCGGTCTCCC
DNA 2: TGGTGGCTACGACGGGATT
B21: UGUACAC (DNA:RNA)
RNA: B1 RNA with A25U, A26G, G27U, C30A, U31C
DNA 1: CAATCTGAATTCCGGTCTCCC
DNA 2: TGGTGGCTACGACGGGATT
B22: GUCUCAC (DNA:RNA)
RNA: B4 RNA with U25G, G28U, A29C, G30A
DNA 1: CAATCTGAATTCCGGTCTCCC
DNA 2: TGGTGGCTACGACGGGATT
B23: GGGUCUA (DNA:RNA)
RNA: B1 RNA with A25G, A26G, A28U, C30U, U31A
DNA 1: CAATCTGAATTCCGGTCTCCC
DNA 2: TGGTGGCTACGACGGGATT
B24: UAACUCU (DNA:RNA)
RNA: B1 RNA with A25U, G27A, A28C, C29U
DNA 1: CAATCTGAATTCCGGTCTCCC
DNA 2: TGGTGGCTACGACGGGATT
B25: UCUGACU (DNA:RNA)
RNA: B4 RNA with U26C, C27U, G30C, C31U
DNA 1: CAATCTGAATTCCGGTCTCCC
DNA 2: TGGTGGCTACGACGGGATT
B26: AACCUGA (DNA:RNA)
RNA: B1 RNA with G27C, A28C, C29U, C30G, U31A
DNA 1: CAATCTGAATTCCGGTCTCCC
DNA 2: TGGTGGCTACGACGGGATT
B27: CAACUCG (DNA:RNA)
RNA: B1 RNA with A25C, G27A, A28C, C29U, U31G
DNA 1: CAATCTGAATTCCGGTCTCCC
DNA 2: TGGTGGCTACGACGGGATT
B28: UGUGUUC (DNA:RNA)
RNA: B4 RNA with U26G, C27U, A29U, G30U
DNA 1: CAATCTGAATTCCGGTCTCCC
DNA 2: TGGTGGCTACGACGGGATT
B29: CACUGAA (DNA:RNA)
RNA: B1 RNA with A25C, G27C, A28U, C29G, C30A, U31A
DNA 1: CAATCTGAATTCCGGTCTCCC
DNA 2: TGGTGGCTACGACGGGATT
B30: UUCCUUC (DNA:RNA)
RNA: B4 RNA with G28C, A29U, G30U
DNA 1: CAATCTGAATTCCGGTCTCCC
DNA 2: TGGTGGCTACGACGGGATT
B31: GGAUGCU (DNA:RNA)
RNA: B1 RNA with A25G, A26G, G27A, A28U, C29G
DNA 1: CAATCTGAATTCCGGTCTCCC
DNA 2: TGGTGGCTACGACGGGATT
B32: GUUAUGC (DNA:RNA)
RNA: B4 RNA with U25G, C27U, G28A, A29U
DNA 1: CAATCTGAATTCCGGTCTCCC
DNA 2: TGGTGGCTACGACGGGATT
B33: GUAUGCU (DNA:RNA)
RNA: B1 RNA with A25G, A26U, G27A, A28U, C29G
DNA 1: CAATCTGAATTCCGGTCTCCC
DNA 2: TGGTGGCTACGACGGGATT
B34: CGUAUGC (DNA:RNA)
RNA: B4 RNA with U25C, U26G, C27U, G28A, A29U
DNA 1: CAATCTGAATTCCGGTCTCCC
DNA 2: TGGTGGCTACGACGGGATT
B35: GGUAUGC (DNA:RNA)
RNA: B4 RNA with U25G, U26G, C27U, G28A, A29U
DNA 1: CAATCTGAATTCCGGTCTCCC
DNA 2: TGGTGGCTACGACGGGATT
B36: UUAUGCU (DNA:RNA)
RNA: B1 RNA with A25U, A26U, G27A, A28U, C29G
DNA 1: CAATCTGAATTCCGGTCTCCC
DNA 2: TGGTGGCTACGACGGGATT

In this experiment the target is T1, RBFOX1 RRM RbFoxmut (Fox-RRM*) (Homo sapiens, UniProt Q9NWB1 109-208, R118D;E147R;N151S;E152T).
T1 sequence: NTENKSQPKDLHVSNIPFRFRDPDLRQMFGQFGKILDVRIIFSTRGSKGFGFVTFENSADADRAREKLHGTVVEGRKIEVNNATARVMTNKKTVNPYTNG
Kind of experiment: EMSA; HiTS-Eq, 1 nM pool, 10 min; buffer printed only for the single-RNA assays: 10 mM Tris pH 7.5, 150 mM NaCl, 3.4 mM EDTA, 0.001% NP-40, 30 C. The following applies: tags: His6 N-terminal (pET28a); label: 5' 32P. The procedure, abridged: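 Purified RbFox RRM, wild type or mutant, was incubated for 10 min in 50 µL with 1 nM of a 5′-radiolabelled RNA pool carrying 7 randomized nucleotides, whose flanks were annealed to DNA oligonucleotides, over a series of increasing protein concentrations. Unbound RNA was resolved on 8% native PAGE, cut out, reverse-transcribed, barcoded by PCR and sequenced on an Illumina HiSeq 2500. Relative association constants were derived from changes in read counts for each RNA species versus the control reaction and normalised to the cognate motif.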
Regarding B1, the binding signal was 0.0678 KA relative to UGCAUGU.
In the case of B2 it was 0.129 KA relative to UGCAUGU; in that of B3, 0.0892 KA relative to UGCAUGU.
Take B4: the binding signal is 0.116 KA relative to UGCAUGU.
For B5 the value was 0.0506 KA relative to UGCAUGU; for B6, 0.0669 KA relative to UGCAUGU; for B7, 0.107 KA relative to UGCAUGU.
For B8, the binding signal is 0.282 KA relative to UGCAUGU.
With B9, the binding signal was 0.0967 KA relative to UGCAUGU.
For B10 the value was 0.193 KA relative to UGCAUGU; for B11, 0.131 KA relative to UGCAUGU; for B12, 0.383 KA relative to UGCAUGU.
Take B13: the binding signal is 0.436 KA relative to UGCAUGU.
For B14 the value was 0.253 KA relative to UGCAUGU.
For the molecule B15, the binding signal was 0.682 KA relative to UGCAUGU.
In the case of B16 it was 0.196 KA relative to UGCAUGU.
As to B17, the binding signal is 0.29 KA relative to UGCAUGU.
In the case of B18 it was 0.194 KA relative to UGCAUGU.
For B19, the binding signal was 0.318 KA relative to UGCAUGU.
For B20 the value was 0.0786 KA relative to UGCAUGU.
As for B21, the binding signal was 0.0562 KA relative to UGCAUGU.
As for B22, the binding signal is 0.0695 KA relative to UGCAUGU.
As for B23, the binding signal was 0.1 KA relative to UGCAUGU.
Take B24: the binding signal was 0.0488 KA relative to UGCAUGU.
For the molecule B25, the binding signal is 0.0694 KA relative to UGCAUGU.
As for B26, the binding signal is 0.0413 KA relative to UGCAUGU.
In the case of B27 it was 0.142 KA relative to UGCAUGU; in that of B28, 0.108 KA relative to UGCAUGU.
On to B29, for which the binding signal is 0.0869 KA relative to UGCAUGU.
In the case of B30 it was 0.0735 KA relative to UGCAUGU; in that of B31, 0.142 KA relative to UGCAUGU.
B32: the binding signal is 0.21 KA relative to UGCAUGU.
In the case of B33, the binding signal is 0.402 KA relative to UGCAUGU.
In the case of B34, the binding signal is 0.325 KA relative to UGCAUGU.
Consider B35, for which the binding signal was 0.398 KA relative to UGCAUGU.
In the case of B36 it was 0.13 KA relative to UGCAUGU.
